Among the data in PubChem BioAssay (Tox21) are Potency and outcome values, retold here.

Assay [1] is described as follows: qHTS assay to identify aromatase inhibitors - cell viability counter screen (AID 743084).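 Note: cells stimulated with testosterone during compound exposure; nearly all actives have a fitted effect of over 55% in size.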
The target in assay [2] is Aryl hydrocarbon receptor (Homo sapiens) (UniProt P35869). In words: qHTS assay to identify small molecule that activate the aryl hydrocarbon receptor (AhR) signaling pathway (AID 743085).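 For activation: HG2L7.5c1 human HepG2 liver cells with stably integrated DRE-driven firefly reporter; series mostly up to about 70 µM.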 Note: nearly all actives have a fitted effect of over 15% in size. Note: potency is the fitted concentration of half-maximal effect. A digest of the protocol:
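Luminescence (ONE-Glo) from a dioxin-responsive-element luciferase reporter in HG2L7.5c1 HepG2 cells after 24 hr compound exposure at 37C; viability measured by CellTiter-Fluor fluorescence beforehand.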
(In qHTS, concentration-response curves come from the screen itself.)

Assay [3] in a line: qHTS assay to identify small molecule that activate the aryl hydrocarbon receptor (AhR) signaling pathway - cell viability counter screen (AID 743086). Note: series mostly up to about 70 µM; nearly all actives have a fitted effect of over 45% in size. In outline: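 Cytotoxicity counter screen: CellTiter-Fluor signal (30 min, 37 C) in 4000 HepG2 cells/well carrying the DRE-luciferase reporter, following 24 h compound exposure at 37 C.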
Assay [4] concerns the target Peroxisome proliferator-activated receptor gamma (Homo sapiens) (UniProt P37231). Briefly: qHTS assay to identify small molecule agonists of the peroxisome proliferator-activated receptor gamma (PPARg) signaling pathway (AID 743094; active = well fitted activation curve with a large enough effect in the signal ratio in the repeat runs, not every such curve was filed as active; the % refers to the signal ratio). A digest of the protocol:
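GeneBLAzer PPARg UAS-bla HEK293H cells were plated, rested 5 h, then exposed to compounds for 17 h at 37C. Beta-lactamase activity was read by LiveBLAzer B/G FRET substrate fluorescence after 1 h at room temperature.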

For assay [5] the target is unchanged. Briefly: qHTS assay to identify small molecule antagonists of the peroxisome proliferator-activated receptor gamma (PPARg) signaling pathway (AID 743191; calls by dose curve; note: series mostly up to about 63 µM; nearly all actives have a fitted effect of over 30% in size). In outline: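 Beta-lactamase reporter under UAS control in HEK293H PPARg-bla cells; compound treatment 17 h at 37C. Read-out: fluorescence intensity after 1 h room-temperature incubation with LiveBLAzer B/G FRET substrate.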

A short description of assay [6]: qHTS assay to identify small molecule antagonists of the peroxisome proliferator-activated receptor gamma (PPARg) signaling pathway - cell viability counter screen (AID 743194). Note: nearly all actives have a fitted effect of over 55% in size. A digest of the protocol:
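Viability was measured as CellTiter-Glo luminescence in GeneBLAzer PPARg UAS-bla HEK293H cells. These cells had been exposed 17 h at 37 C to compounds together with rosiglitazone at 50 nM final, with the beta-lactamase readout taken in the same wells.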

Assay [7] is described as follows: qHTS assay for small molecule agonists of the antioxidant response element (ARE) signaling pathway (AID 743202; active = well fitted activation curve with a large enough effect in the signal ratio in the repeat runs, not every such curve was filed as active; the % refers to the signal ratio). A digest of the protocol: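 Quantitative high-throughput format in HepG2 cells bearing an integrated ARE-beta-lactamase reporter. Compound exposure lasted 16 h at 37 C, and fluorescence was read 2 h after adding LiveBLAzer B/G substrate at room temperature.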

Assay [8] is described as follows: qHTS assay for small molecule agonists of the antioxidant response element (ARE) signaling pathway - cell viability counter screen (AID 743203; calls by dose curve; note: nearly all actives have a fitted effect of over 55% in size). In outline: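 ARE-bla HepG2 cells were plated, rested 5 h at 37C/5% CO2, then exposed to compounds in DMSO for 16 h. Viability was read as CellTiter-Glo luminescence after 30 min at room temperature, in the same wells as the ARE screen.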

Assay [9] can be described thus: qHTS assay for small molecule activators of the heat shock response signaling pathway - cell viability counter screen (AID 743209). Note: nearly all actives have a fitted effect of over 50% in size. In outline:
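HSE-bla HeLa cells plated overnight, then exposed to Tox21 compounds (23 nL in DMSO) for 5 h at 37 C. After the bla reporter read, CellTiter-Glo was added in the same wells and luminescence read after 30 min at room temperature.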

Assay [10] is described as follows: qHTS assay for small molecule activators of the heat shock response signaling pathway (AID 743210; active = well fitted activation curve with a large enough effect in the signal ratio in the repeat runs, with a control signal flat, not every such curve was filed as active; the % refers to the signal ratio;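 note: HeLa cells with beta-lactamase reporter driven by heat shock elements; series mostly up to about 63 µM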). A digest of the protocol: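 HeLa HSE-bla cells, overnight plating; cpd in DMSO 5 h, 37 C; LiveBLAzer B/G FRET substrate 2.5 h RT; fluorescence intensity read.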

Inconclusive results are not listed. The source made the active and inactive calls. Unless noted, calls come from the whole dose curve; as a rule, active = well fitted curve in the direction sought with a large enough effect in the repeat runs; inconclusive = weak or mixed curves; inactive = no such curve, though single readings can be large; an effect the other way counts as inactive or inconclusive.

Peroxisome proliferator-activated receptor gamma (Homo sapiens), sequence (P37231 whole entry, looked up): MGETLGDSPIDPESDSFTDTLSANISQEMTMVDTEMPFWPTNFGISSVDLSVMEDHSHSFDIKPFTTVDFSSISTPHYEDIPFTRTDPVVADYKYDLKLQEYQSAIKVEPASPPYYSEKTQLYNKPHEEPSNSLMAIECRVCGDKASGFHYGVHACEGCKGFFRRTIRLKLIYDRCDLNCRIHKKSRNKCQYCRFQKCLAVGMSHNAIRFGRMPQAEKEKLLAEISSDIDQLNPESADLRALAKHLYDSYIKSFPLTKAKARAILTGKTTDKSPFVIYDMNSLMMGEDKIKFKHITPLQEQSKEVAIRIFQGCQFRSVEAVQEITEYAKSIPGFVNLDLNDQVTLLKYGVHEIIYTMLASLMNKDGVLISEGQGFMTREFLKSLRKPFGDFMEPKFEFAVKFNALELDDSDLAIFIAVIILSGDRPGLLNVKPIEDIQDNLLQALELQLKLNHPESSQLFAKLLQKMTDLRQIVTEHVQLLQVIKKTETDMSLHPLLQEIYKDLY
Aryl hydrocarbon receptor (Homo sapiens), sequence (P35869 whole entry, looked up): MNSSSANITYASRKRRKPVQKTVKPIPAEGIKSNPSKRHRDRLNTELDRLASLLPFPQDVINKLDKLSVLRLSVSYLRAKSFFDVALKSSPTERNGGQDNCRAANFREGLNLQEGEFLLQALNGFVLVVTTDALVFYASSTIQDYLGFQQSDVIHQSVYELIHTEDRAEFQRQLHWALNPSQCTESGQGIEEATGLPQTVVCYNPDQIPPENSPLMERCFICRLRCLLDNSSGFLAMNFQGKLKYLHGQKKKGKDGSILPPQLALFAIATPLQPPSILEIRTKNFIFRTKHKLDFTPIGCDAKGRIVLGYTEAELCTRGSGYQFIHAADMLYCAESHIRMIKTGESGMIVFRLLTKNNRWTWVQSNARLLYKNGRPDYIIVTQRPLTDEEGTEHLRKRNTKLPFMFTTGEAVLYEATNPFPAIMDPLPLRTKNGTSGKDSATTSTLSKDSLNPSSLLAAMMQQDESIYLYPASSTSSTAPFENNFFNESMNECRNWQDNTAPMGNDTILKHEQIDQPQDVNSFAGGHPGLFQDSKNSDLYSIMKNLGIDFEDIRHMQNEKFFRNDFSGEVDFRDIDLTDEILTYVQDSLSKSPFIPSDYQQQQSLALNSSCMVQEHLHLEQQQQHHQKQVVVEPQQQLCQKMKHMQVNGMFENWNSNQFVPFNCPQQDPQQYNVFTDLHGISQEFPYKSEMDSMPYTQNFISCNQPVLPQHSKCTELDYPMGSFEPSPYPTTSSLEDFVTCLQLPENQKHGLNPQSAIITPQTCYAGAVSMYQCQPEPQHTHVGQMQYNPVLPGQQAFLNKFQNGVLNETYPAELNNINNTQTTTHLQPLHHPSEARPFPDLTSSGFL

With `CCCNC(C)C(=O)Nc1c(C)csc1C(=O)OC` (stereo not drawn), the Potency result in [1], in assay [2], in assay [4], in assay [5], in [6] and in assay [7] was “inactive” each time. Also, in [8], the Potency entry was “inactive”. Also, the outcome in assay [3] and in [9] was inactive.
Turning to `C=CC1CO1` (stereo not drawn), the Potency entry in assay [1], in assay [2], in [4], in [5], in assay [6] and in assay [7] was “inactive” throughout. Also, the Potency result in assay [8] and in assay [10] was “inactive” each time. Moreover, the call in [3] was inactive.
For the compound `CC(C)C(=O)OC/C=C/c1ccccc1`, the Potency result in assay [1], in [2], in [4], in assay [5], in assay [6] and in assay [8] was “inactive” throughout. Also, the Potency entry in assay [10] is “inactive”. Moreover, the result in assay [3] and in [9] was inactive.
In the case of `Cc1c(C(=O)NCCO)[n+](=O)c2ccccc2n1[O-]`, the Potency entry in assay [1], in assay [2], in assay [4], in assay [5], in assay [6] and in [7] was “inactive” throughout. For the same compound, the Potency entry in assay [8] and in assay [10] was “inactive” throughout. In addition, the compound was called inactive in assay [3] and in assay [9].
On to `Cc1ccc([N+](=O)[O-])cc1Cl`, for which the Potency entry in assay [1], in assay [2], in [4], in assay [5], in [6] and in [7] was “inactive” throughout. Besides, the Potency result in assay [8] and in [10] was “inactive” in each case. Besides, the call in assay [3] and in [9] was inactive.
As for `CC(=O)OC1C2(C)CCC(C2)C1(C)C` (stereo not drawn), the Potency entry in [1], in [2], in [4], in assay [5], in assay [6] and in assay [8] was “inactive” in each case. Besides, in assay [10], the Potency result was “inactive”. Also, in assay [3], the compound was called inactive.
Regarding `CC(C)S`, the Potency entry in [1], in [2], in assay [4], in [5], in assay [6] and in assay [8] was “inactive” throughout. Moreover, the Potency result in assay [10] is “inactive”. The compound was classed as inactive in assay [3] and in [9].
Take `Clc1cccc(-c2cc(Cl)cc(Cl)c2)c1`: the Potency result in assay [1], in assay [2], in assay [4], in [5], in assay [6] and in [7] was “inactive” in each case. Further, the Potency entry in assay [8] was “inactive”. The call in assay [3] and in assay [9] was inactive.
As to `CC(C)O`, the Potency entry in assay [1], in assay [2], in assay [4], in assay [5], in assay [7] and in assay [8] was “inactive” in each case. Moreover, the call in [3] was inactive.
Turning to `CCOC(=O)C1CC(=O)C(=C(O)C2CC2)C(=O)C1` (stereo not drawn), the Potency result in [1], in assay [2], in assay [4], in assay [5], in assay [6] and in assay [7] was “inactive” in each case. Moreover, the Potency result in assay [8] and in assay [10] was “inactive” each time. Besides, in assay [3], the call was inactive.
As for `CC(=O)N[C@@H](CC(C)C)C(=O)O`, the Potency entry in [1], in [2], in assay [4], in assay [5], in assay [6] and in [8] was “inactive” in each case. The compound was classed as inactive in assay [3] and in assay [9].
Turning to `O=c1[nH]cnc2c1ncn2[C@@H]1O[C@H](CO)[C@@H](O)[C@H]1O`, the Potency entry in assay [1], in [2], in assay [4], in assay [5], in assay [6] and in assay [7] was “inactive” in each case. Also, the Potency result in [8] and in assay [10] was “inactive” in each case. Moreover, the compound was classed as inactive in assay [3] and in assay [9].
For the compound `CCOC(=O)NCCC[Si](OCC)(OCC)OCC`, the Potency result in assay [1], in assay [2], in assay [4], in [5], in assay [6] and in [7] was “inactive” each time. In addition, the Potency result in assay [8] and in assay [10] was “inactive” in each case. The outcome in [3] and in assay [9] was inactive.
Regarding `CC1(C)C(=O)N(Cl)C(=O)N1Br`, the Potency entry in assay [1], in assay [2], in [4], in assay [5], in [6] and in assay [8] was “inactive” each time. Besides, in assay [10], the Potency result is “inactive”. Moreover, the call in assay [3] and in assay [9] was inactive.
Regarding `Cc1cc2nc(N)sc2cc1C`, the Potency result in assay [1], in assay [4], in assay [5], in assay [6], in assay [7] and in assay [8] was “inactive” throughout. Further, the Potency result in assay [10] was “inactive”. Also, the Potency in assay [2] was 6.17 µM (active). In addition, the outcome in [3] and in assay [9] was inactive.
Take `CC(C)(C)c1ccc(OC(=O)c2ccccc2O)cc1`: the Potency result in [1], in assay [2], in assay [4], in [5], in [6] and in assay [7] was “inactive” in each case. The Potency result in assay [8] and in [10] was “inactive” in each case. For the same compound, the outcome in [3] and in assay [9] was inactive.
As to `CO[Si](C)(C)OC`, the Potency entry in [1], in [2], in assay [4], in [5], in assay [6] and in assay [7] was “inactive” in each case. The Potency entry in assay [8] and in [10] was “inactive” each time. For the same compound, the compound was called inactive in [3] and in assay [9].
As for `C[C@@H](N)C(=O)O`, the Potency result in assay [1], in [2], in assay [4], in [5], in [6] and in [7] was “inactive” in each case. Besides, the Potency entry in assay [8] is “inactive”. The compound was called inactive in assay [3] and in assay [9].
Regarding `CCN[C@H]1CN(CCCOC)S(=O)(=O)c2sc(S(N)(=O)=O)cc21`, the Potency entry in assay [1], in [2], in [4], in assay [5], in [6] and in assay [7] was “inactive” throughout. In assay [8], the Potency entry was “inactive”. In addition, the call in assay [3] and in [9] was inactive.
`O=Cc1ccc(F)c(Br)c1`: the Potency result in assay [1], in [2], in assay [4], in assay [5], in assay [6] and in assay [7] was “inactive” in each case. Besides, the Potency result in assay [8] and in assay [10] was “inactive” throughout. In addition, the compound was classed as inactive in assay [3] and in assay [9].
With `C[C@]12C(=O)OC(=O)[C@H]1[C@H]1C=C[C@@H]2C1`, the Potency result in [1], in [2], in assay [4], in assay [5], in assay [6] and in assay [8] was “inactive” each time. Besides, the outcome in [3] and in assay [9] was inactive.
On to `C=C(C)C(=O)OCCOP(=O)(O)O`, for which the Potency entry in [1], in assay [2], in assay [4], in assay [5], in assay [6] and in assay [8] was “inactive” each time. Besides, the call in [3] and in assay [9] was inactive.
As to `CC(C)(CO)[C@@H](O)C(=O)NCCC(=O)O`, the Potency result in [1], in assay [2], in assay [4], in assay [5], in assay [6] and in assay [8] was “inactive” each time. The compound was classed as inactive in assay [3] and in [9].
As for `CC(=O)N(CC(O)CN(C(C)=O)c1c(I)c(C(=O)NCC(O)CO)c(I)c(C(=O)NCC(O)CO)c1I)c1c(I)c(C(=O)NCC(O)CO)c(I)c(C(=O)NCC(O)CO)c1I` (stereo not drawn), the Potency result in assay [1], in assay [2], in assay [4], in [5], in assay [7] and in [8] was “inactive” throughout. Further, in assay [3], the compound was classed as inactive.
In the case of `C1CSCCS1`, the Potency result in assay [1], in assay [2], in assay [4], in assay [5], in assay [6] and in assay [8] was “inactive” throughout. Further, in assay [10], the Potency entry was “inactive”. The result in assay [3] and in assay [9] was inactive.
`O=S(=O)(O)C(F)(F)F`: the Potency result in assay [1], in [2], in assay [4], in [5], in assay [6] and in assay [8] was “inactive” throughout. The Potency result in [10] was “inactive”. For the same compound, the compound was classed as inactive in [3] and in assay [9].
